A selection: hits, their analogues and other compounds. The true share with any hit is near 8%.
ELG1 DNA repair – inhibitors of ELG1-dependent DNA repair in HEK293T cells; HEK293T ELG1-luciferase reporter, luminescence, 16 h; DNA damage induced by 5-fluorouridine; Potency, µM (doses to about 46.1 µM), for inactives: at the top dose activity change, negative = inhibition, most hits filed as inhibitors; 2.3% of 330,000 active; note: potency is the fitted concentration of half-maximal effect; nearly all actives have a fitted effect of over 55% in size
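HEK293T cells expressing luciferase-tagged ELG1 (2,000/well) received 5-Fluorouridine plus compound or DMSO for 16 hr at 37 °C. Luciferase was read by ONE-Glo luminescence after 30 min at room temperature.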
TSHR antagonist – antagonists of human thyroid stimulating hormone receptor | P16473 | TSHR-expressing cells, TSH-stimulated cAMP HTRF, 2 h; hits give low values | activity change, negative = inhibition, % at 11.5 µM | 0.2% of 330,000 active | AID 504810;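 active = activity change below a set negative limit, meaning inhibition stronger than a set level, cut at about -70% in these data; inconclusive = activity change between two set negative limits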
Target sequence (P16473 whole entry, looked up): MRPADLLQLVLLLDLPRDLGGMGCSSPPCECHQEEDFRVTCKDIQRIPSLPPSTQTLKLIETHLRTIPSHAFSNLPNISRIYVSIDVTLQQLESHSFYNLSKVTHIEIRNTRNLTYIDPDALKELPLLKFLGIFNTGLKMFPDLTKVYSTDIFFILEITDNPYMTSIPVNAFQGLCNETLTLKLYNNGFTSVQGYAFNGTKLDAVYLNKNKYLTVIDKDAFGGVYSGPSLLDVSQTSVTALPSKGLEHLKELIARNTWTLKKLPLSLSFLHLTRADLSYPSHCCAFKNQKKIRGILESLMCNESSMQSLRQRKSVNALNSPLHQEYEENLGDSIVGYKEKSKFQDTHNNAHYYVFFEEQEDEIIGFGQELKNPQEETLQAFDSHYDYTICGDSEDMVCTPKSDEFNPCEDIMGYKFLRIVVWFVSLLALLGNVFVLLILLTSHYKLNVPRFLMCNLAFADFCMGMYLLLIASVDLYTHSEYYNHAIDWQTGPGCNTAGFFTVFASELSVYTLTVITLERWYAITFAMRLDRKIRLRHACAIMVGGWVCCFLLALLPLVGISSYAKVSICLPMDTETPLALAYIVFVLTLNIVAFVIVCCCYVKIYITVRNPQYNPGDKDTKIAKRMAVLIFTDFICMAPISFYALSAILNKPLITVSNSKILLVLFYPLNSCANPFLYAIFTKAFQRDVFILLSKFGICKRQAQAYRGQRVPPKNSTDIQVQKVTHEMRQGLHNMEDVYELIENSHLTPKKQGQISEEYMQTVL
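Inhibition of cAMP made by TSHR-expressing cells under TSH stimulation (4nM final, EC80; 2 h, 37 deg C) is quantified with a one-step lysis HTRF kit, anti-cAMP cryptate versus cAMP-d2.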
RORg inh – blocks mouse ROR gamma transcriptional activity | Drosophila S2 Gal4-RORgamma UAS-luciferase reporter, 20 h | Potency, µM (doses to about 53.6 µM), for the others: at the top dose activity change, negative = inhibition, usual class: inhibitors | 5.4% of 310,000 active; note: potency is the fitted concentration of half-maximal effect; nearly all actives have a fitted effect of over 60% in size
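Schneider cells (Drosophila), stable Gal4 DBD–ROR gamma + UAS-luc; 1 hr cmpd preincubation; Cu2+ induction 700 uM final; 20 hr ambient; luminescence.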
Gal4-VP16 FLuc – counter-screen for ROR gamma inhibitors: Gal4-VP16 reporter; Potency, µM (titrated, usually from 53.6 µM), without a hit: top-dose activity, negative = inhibition, most hits filed as inhibitors; Drosophila S2 Gal4-VP16 UAS-luciferase, luminescence, 20 h; AID 2546; 3.5% of 310,000 active;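 note: Gal4-VP16 expression switched on by copper sulfate through the metallothionein promoter; potency is the fitted concentration of half-maximal effect; nearly all actives have a fitted effect of over 50% in size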
FBPA coupling cs – counter-screen for Giardia aldolase inhibitors: coupling enzyme system. coupling enzyme system counterscreen, AmpLite Red fluorescence. activity change, negative = inhibition, % at 58.2 µM, hits read low. 0.67% of 290,000 active; in the data active = activity change below about -30%
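Counterscreen of the coupled detection system alone, without aldolase: glyceraldehyde-3-phosphate coupling enzymes plus AmpLite Red readout. Compounds at 57.5 uM final, 10 min RT preincubation, 20 min RT reaction, fluorescence 525/598 nm.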
Starred values were filed as active, the others as inactive; ? = inconclusive; nt = not tested or not shown; [ ] = dose if it differs, or a comment. Unless noted, calls come from the whole dose curve; as a rule, active = well fitted curve in the direction sought with a large enough effect; inconclusive = small, poorly fitted or top-dose-only effect, or another doubt; inactive = no such curve, though single readings can be large; an effect the other way counts as inactive or inconclusive. % is set by controls: 0 for no effect and ±100 for the full control effect.

SMILES	ELG1 DNA repair	TSHR antagonist	RORg inh	Gal4-VP16 FLuc	FBPA coupling cs
COc1ccc(/C=N/NC(=O)Cc2cccs2)cc1	?	-0.5	-3.5%	10.4%	-1.2
CCc1ccc(CNC(=O)CCc2nnc(Cc3cccc(C(F)(F)F)c3)o2)nc1	1.0%	-0.6	26.2%	-4.5%	0.2
CCN(CC(=O)Nc1ccc(OC)cc1)CC(=O)N1CC(=O)Nc2ccccc21	1.5%	-13.9	nt	nt	nt
O=C(Cn1cnc(S(=O)(=O)N2CCOCC2)c1)Nc1ccc(OC(F)(F)F)cc1	1.6%	-2.1	-2.6%	-6.3%	nt
CCOC(=O)CNC(=S)N(Cc1ccccc1F)C1CCCCC1	?	-11.6	11.2µM*	-6.0%	1.8
CSc1nnc(-c2ccccc2N=Cc2c(C)[nH]n(-c3ccccc3)c2=O)c(=O)[nH]1	5.1%	5.4	?	-4.9%	6.9
Oc1ccc(NCc2cccc(OCc3ccc(F)cc3)c2)cc1	?	-0.1	10µM*	?	-44.9*
CC(C)(C)OC(=O)NCc1ccc(CNC(=O)c2[nH]cnc2C(=O)N[C@@H](Cc2ccccc2)C(=O)OC(C)(C)C)cc1	?	-11.5	11.2µM*	20µM*	-1.6
CCCCC/C=C\C=C\C(O)CCCCCCCC(=O)O (stereo unspecified)	nt	nt	10.3%	-0.3%	3.8
Cc1ccc(CNC(=O)C(CC(C)C)OC(=O)c2ccco2)cc1 (stereo unspecified)	?	5.8	23.6%	-0.2%	0.8
Cc1ccc(S(=O)(=O)Nc2c(Cl)c(Cl)c(O)c3ccccc23)cc1	-11.4%	?	17.8µM*	?	-10.6
CCOC(=O)c1c(-c2ccc(OC)cc2)csc1/N=C/C1C(=O)CCCC1=O	-2.5%	6.8	3.16µM*	?	-12.7
COc1ccccc1N(C)S(=O)(=O)c1ccc(C(=O)Nc2nc(C)cs2)cc1	13µM*	-15.0	30.1%	-0.6%	-4.5
CC1CCC(C(=O)O)NC1c1ccc(-c2ccco2)cc1 (stereo unspecified)	nt	nt	-4.4%[10 µM]	0.4%[10 µM]	-5.6
O=[N+]([O-])c1cccc(/C=N/Nc2nc(N3CCOCC3)nc(N3CCOCC3)n2)c1	?	-8.3	36.7%	-16.2%	-2.2
CCC(OC(=O)c1ccco1)C(=O)NC1CCCC1 (stereo unspecified)	-1.2%	7.2	-11.9%	-0.4%	1.5
COc1ccccc1N1CCN(C(=O)c2sc3nc(C)nc(N4CCN(c5ccccn5)CC4)c3c2C)CC1	?	-23.1	33.5%	-5.6%	-3.3
COc1ccc(-n2c(=S)[nH]c3cc(C(=O)Nc4ccc(C)c(F)c4)ccc3c2=O)c(OC)c1	?	-28.5	5.01µM*	12.6µM*	0.7
CCOc1cc(C(=O)NC(=S)Nc2cccnc2)cc(OCC)c1OCC	?	-9.4	12.6µM*	?	-3.2
O=C(c1ccncc1)N1N=C2CCCCCC2C1(O)C(F)(F)F (stereo unspecified)	-28.6%	-10.5	35.7%	-8.7%	3.3
CC(C)(C)C(=O)NC(=S)Nc1sc2c(c1C#N)CCCCC2	?	2.6	7.08µM*	14.1µM*	2.3
O=c1cc(-c2ccccc2O)oc2c(O)c(O)ccc12	nt	nt	-24.0%	2.9%	-55.6*
O=C(CSc1nnc(NC(=O)c2ccccc2)s1)NCc1ccco1	?	41.3	?	?	nt
O=C(CCC(=O)OCC(=O)c1ccc(-c2ccccc2)cc1)Nc1cccc(Cl)c1	17.3%	0.6	7.08µM*	12.6µM*	0.2
Cc1ccc(C(=O)c2ccccc2C(=O)O)c(O)c1	0.1%	26.5	1.4%	2.2%	6.6
SMILES	ELG1 DNA repair	TSHR antagonist	RORg inh	Gal4-VP16 FLuc	FBPA coupling cs
Cc1ccc(OCc2ccc(C(=O)Nc3nc4ccccc4n3Cc3ccccc3)o2)c([N+](=O)[O-])c1	?	3.5	?	0.316µM*	-0.6
COc1ccc(NC(=O)c2nc[nH]c2C(=O)NCCCCCNC(=O)OC(C)(C)C)cc1	?	-13.8	nt	nt	nt
CCCCn1c(N)c(N(CC(C)C)C(=O)C2CCN(S(=O)(=O)c3ccc(OCC)cc3)CC2)c(=O)[nH]c1=O	24.6%	3.1	nt	nt	nt
CCc1nnc(NC(=O)CSc2nnc(-c3ccccc3O)n2-c2ccc(C)cc2C)s1	nt	nt	1.58µM*	?	-0.9
O=C(CC(=O)N/N=C/c1ccccc1)NCc1ccccc1	2.7%	-4.8	1.8%	1.3%	-39.9*
COc1ccc(/C=C/C(=O)NC(=S)N2CCCCC2)cc1OC	7.9%	-4.5	?	?	0.1
Fc1cnc(N/N=C/c2ccc(-c3ccc(Br)cc3)o2)nc1N1CCOCC1	11.6µM*	-6.9	?	?	-3.0
Cc1cc(SCC(=O)c2cc3ccccc3o2)nc2ccccc12	4.9%	-8.1	11.2µM*	?	nt
COc1ccc2c(c1)CCc1sc(NC(=O)c3ccco3)nc1-2	?	-8.4	-20.3%	-0.9%	-23.2
COc1ccc(NC(=O)c2oc3ccccc3c2NC(=O)C2CC2)cc1OC	16.4µM*	16.3	?	5.1%	2.1
CC1(C)OCC(CSC2=C(SCC3COC(C)(C)O3)C(=O)c3ncccc3C2=O)O1 (stereo unspecified)	nt	nt	11.2µM*	15.8µM*	-87.1*
CC(=O)Oc1ccc(N2C(=O)c3cccc4c([N+](=O)[O-])ccc(c34)C2=O)cc1	18.3µM*	-49.3	?	?	-6.2
C=CCNC(=S)NNc1nc2c(c(=O)[nH]1)C1(CCCC1)Cc1ccccc1-2	-5.1%	-7.7	2.82µM*	3.16µM*	-4.8
O=C(Nc1ccccn1)NC1CCCCC1	0.0%	-5.7	25.0%	10.0%	0.7
CC(=O)Nc1cnc(NC(=O)c2cccc(F)c2)cc1C	?	19.4	3.98µM*	?	-9.3
Cc1[nH]c2ccc(-c3n[nH]c(=S)n3C)cc2c1C	?	4.8	11.2µM*	?	0.3
CC1(C)CC(=O)C(C=NCc2ccccn2)=C(O)C1	?	-6.6	7.08µM*	15.8µM*	0.8
CCc1ccc(C(=O)CSc2n[nH]c(-c3ccncc3)n2)cc1	0.0%	-6.8	38.7%	11.2µM*	7.4
CCCC(=O)N1CCN(c2ccc(NC(=O)C(C)(C)C)cc2Cl)CC1	-8.7%	-2.4	24.8%	-0.6%	-1.2
COCC(=O)Nc1nc2n(n1)C(c1ccc(OC)cc1)CC(c1ccc(OC)cc1)N2 (stereo unspecified)	1.3%	3.4	17.0%	0.6%	3.5
CCOc1ccc(OCCC(=O)OCC(=O)NCCc2ccc(S(N)(=O)=O)cc2)cc1	17.2%	-25.0	nt	nt	nt
CCOc1c(Cl)cc(CNCc2ccccn2)cc1OC	0.0%	-1.1	-15.2%	2.6%	9.3
Cc1ccc(N(CC(=O)NC2CCCCC2)C(=O)CNC(=O)c2ccco2)c(C)c1	14.6%	2.1	-14.5%	2.3%	2.4
CSc1ccccc1C(=O)N1CCN(S(=O)(=O)c2sc(C(=O)O)c(C)c2C(=O)O)CC1	11.7%	-10.9	nt	nt	nt
CCc1ccc2[nH]c(=O)c(C3C(C#N)=C(N)Oc4c3ccc3cccnc43)cc2c1 (stereo unspecified)	11.6µM*	-6.8	?	-5.9%	-1.3
COc1cc([N+](=O)[O-])cc(/C=N/NC(=O)C(O)(c2ccccc2)c2ccccc2)c1O	-18.2%	-2.3	0.355µM*	0.891µM*	-0.5
